# Experimental data: PubChem BioAssay (NCI)
# This is part of a sample that, as a whole, favours compounds with a hit. Of some 79,000 tested, about 15% had one in any assay. Values without a mark were called inactive. Calls of active or inactive are those of the source. Cut-off read from the data, not from the text of the source: active = growth inhibition above about 70%; inactive = the rest.
# Experiments:
# [1] = NCI Yeast Anticancer Drug Screen. Data for the rad50 strain (AID 155);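 note: 0% = growth of vehicle-only cultures of the same strain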; settings: S. cerevisiae rad50 strain growth inhibition; at 50.0 µM; stronger effect = higher value
# How it was run: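 Genetically altered yeast (DNA repair pathway); compound treatment; growth inhibition vs vehicle ctrl.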
# [2] = NCI Yeast Anticancer Drug Screen. Data for the mec2-1 strain (AID 157); settings: S. cerevisiae mec2-1 strain, at 50.0 µM, stronger effect = higher value
# How it was run: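 Readout is yeast growth inhibition, normalised to vehicle-treated controls, in the mec2-1 strain exposed to compound.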
# [3] = NCI Yeast Anticancer Drug Screen. Data for the cln2 rad14 strain (AID 165);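 note: 0% = growth equal to vehicle treated cultures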; settings: S. cerevisiae cln2 rad14 strain, at 50.0 µM, stronger effect = higher value
# How it was run: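 Relative to vehicle controls, growth inhibition of compound-treated cln2 rad14 yeast was recorded.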
# [4] = NCI Yeast Anticancer Drug Screen. Data for the bub3 strain (AID 167); settings: S. cerevisiae bub3 mutant strain, at 50.0 µM, stronger effect = higher value
# How it was run: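 Yeast carrying a defined mutation is treated with each compound, and growth is compared with that of vehicle-exposed cells to give inhibition.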
# [5] = NCI Yeast Anticancer Drug Screen. Data for the mlh1 rad18 strain (AID 175); settings: S. cerevisiae mlh1 rad18 strain growth inhibition; at 50.0 µM; stronger effect = higher value
# How it was run: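 Test agents were incubated with a yeast strain of defined genotype (DNA damage repair defect). Inhibition of growth was derived by comparison with vehicle-exposed cultures.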
SMILES,growth inhibition [1],growth inhibition [2],growth inhibition [3],growth inhibition [4],growth inhibition [5]
COc1ccc(-c2nc3ccccc3c(=S)n2OC(C)=O)cc1,68.5%,77.2% (active),27.2%,90.2% (active),78.2% (active)
O=C(/C(=N/N=C\c1ccc([N+](=O)[O-])cc1)c1ccccc1)c1ccccc1,-10.6%,-18.4%,–,–,-1.25%
c1ccc2c(c1)OCCOCCOc1ccccc1OCCOCCO2,3.15%,10.8%,–,–,15.1%
O=[N+]([O-])c1ccc(-n2[nH]nnc2=S)cc1,-6.7%,-25%,–,–,16.1%
N#CC1(C#N)C2CCCCC23OC(=N)C1(C#N)C(c1ccco1)O3 (configuration not stated),15.8%,19.7%,-17.1%,-41.5%,-25.4%
COc1cc2c(cc1C1COc3cc4occc4cc3C1=O)OCO2 (configuration not stated),5.15%,-33.8%,6.8%,-4.45%,-25.6%
C[N+](C)(C)CN1C(=O)c2ccccc2C1=O,-11.9%,-29.2%,–,–,-4.8%
O=C(O)c1ccccc1Oc1ccccc1C(=O)O,-8.75%,-22.9%,–,–,-22.6%
OCC(CO)(CO)COCC(CO)(CO)COCC(CO)(CO)CO,-43%,-42.5%,–,-9.15%,-25.1%
CC1(C)S[C@H](CN)N[C@H]1C(=O)OC(c1ccccc1)c1ccccc1,-4.3%,-13.4%,-1%,-11.2%,-31.9%
COC(=O)C(=O)C(C(=O)C(=O)Nc1ccc(Cl)c(Cl)c1)c1nc2ccc(C(=O)c3ccccc3)cc2[nH]c1=O (configuration not stated),6.8%,-9.65%,5.95%,-3.05%,4.95%
N#C/C(=C\c1ccc(-c2ccccc2)cc1)C(N)=O,32%,8.6%,–,–,27.6%
S=C(S)N1CCC(CCCC2CCN(C(=S)S)CC2)CC1,-9.1%,-22.1%,–,–,-13.2%
O=[N+]([O-])c1cccc(C=Nc2cccc(C(F)(F)F)c2)c1,6.95%,4.35%,–,–,-12.2%
CC(=Nc1ccncc1)C(C)=Nc1ccncc1,89.7% (active),93.6% (active),88.8% (active),89.8% (active),88.7% (active)
COc1cc2c(c3c1c(=O)c1ccccc1n3C)C=C([N+](=O)[O-])C(C)(C)O2,1.4%,-32.8%,6.95%,-39.5%,-25.3%
Cc1cc2nn(C3CCCO3)nc2cc1C (configuration not stated),-10.6%,-23.5%,-15.3%,-3.8%,-36.4%
NC(N)=Nc1ccc(CC(N)C(=O)O)cc1 (configuration not stated),-0.5%,-18.8%,15.2%,-3.8%,-25.6%
O=C(O)c1cn(C2CC2)c2cc(N3CCNCC3)c(F)cc2c1=O,8.9%,-6.4%,–,-19.5%,-0.35%
OCNC(=S)c1c(Cl)cccc1Cl,-4.25%,-18.1%,–,–,-6.6%
N#C/C(=C1C=C(Br)/C(=N\O)C=C\1Cl)c1ccc(Cl)cc1,30.9%,4.55%,–,–,27.7%
C=CCOc1cccc(OCC=C)c1C,-14.9%,-20%,–,–,-3.9%
CCC(=O)CC1CCCC(CC(=O)CC)N1C (configuration not stated),-4.6%,-2.55%,–,–,17.6%
CC(C)=CC(O)C/C(C)=C/CC/C(C)=C/CCC1(C)C(CCCO)/C(=C(/C)C=O)CCC1(C)O (configuration not stated),18.9%,4.75%,16.9%,4.6%,-52.9%
Cc1ccccc1NC(=S)Nc1ccccn1,22%,-0.3%,–,–,10.3%
